In PubChem BioAssay (EPA / NIEHS):
Active and inactive are the calls of the source. How the source made its calls: active means hit-call score of the fitted dose curve at least 0.9, where 1 is the maximum; inactive means score below 0.9.

Columns and labels:
[1] = molecular target: Paired box protein Pax-6 (Homo sapiens) (UniProt P26367); test: ATG_Pax6_CIS: Attagene CIS-FACTORIAL HepG2 Assay for human Paired Box 6 (PAX6) (AID 2282956); settings: HepG2 CIS-FACTORIAL PAX6 reporter transcription, RNA readout; actives raise or lower the signal
Summary of the method: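 Read-out is reporter transcript level, measured by RT-PCR with fluorescent primer extension and capillary electrophoresis after 24 h dosing of transfected HepG2 cells. Activity in either direction fitted relative to DMSO control.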

[2] = ATG_PXRE_CIS: Attagene CIS-FACTORIAL HepG2 Assay for human Pregnane X Receptor Element (PXRE) (AID 2282957); settings: HepG2 Attagene CIS-FACTORIAL PXRE reporter, mRNA; actives raise or lower the signal
Summary of the method: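 Fluorescent capillary electrophoresis of amplified reporter cDNA gave the signal, collected 24 h after dosing HepG2 cells that held transfected cis-element reporter constructs.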

[3] = ATG_RORE_CIS: Attagene CIS-FACTORIAL HepG2 Assay for human RAR-related Orphan Receptor Element (RORE) (AID 2282959); settings: HepG2 Attagene cis-factorial RORE reporter, mRNA; actives raise or lower the signal
Summary of the method: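 HepG2 cells carrying transiently transfected cis-regulated reporter units; RORE-driven reporter mRNA quantified 24 h post-dosing by RT-PCR, 6-FAM primer extension, HpaI digestion and capillary electrophoresis. Bidirectional fit versus DMSO.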

[4] = ATG_Sox_CIS: Attagene CIS-FACTORIAL HepG2 Assay for human SRY-box transcription factor (SOX) (AID 2282960); settings: HepG2 Attagene cis-factorial SOX reporter, mRNA; actives raise or lower the signal
Summary of the method: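 HepG2 cells transiently transfected with multiple cis-regulated reporter units, then dosed for 24 h. Reporter mRNA quantified by RT-PCR, fluorescent labelling, HpaI digestion and capillary electrophoresis; bidirectional fit versus DMSO.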

[5] = ATG_SREBP_CIS: Attagene CIS-FACTORIAL HepG2 Assay for human Sterol Regulatory Element Binding (SREBP) (AID 2282962); settings: HepG2 Attagene cis-factorial SREBP reporter, mRNA; actives raise or lower the signal
Summary of the method: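 Endogenous SREBP activity read as cis-element-driven reporter transcript in transiently transfected HepG2, 24 h post-dosing; quantified via RT-PCR plus capillary electrophoresis of fluorescent fragments. Gain or loss of signal fitted relative to DMSO baseline.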

[6] = molecular target: Signal transducer and activator of transcription 3 (Homo sapiens) (UniProt P40763); test: ATG_STAT3_CIS: Attagene CIS-FACTORIAL HepG2 Assay for human Signal Transducer and Activator of Transcription 3 (STAT3) (AID 2282963); settings: HepG2, Attagene cis-factorial STAT3 reporter transcription; actives raise or lower the signal
Summary of the method: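 Readout is reporter transcript quantified by RT-PCR and capillary electrophoresis, with 6-FAM primer extension and HpaI digestion. Total RNA is taken 24 h after dosing transiently transfected HepG2 carrying cis-regulated reporter units. Bidirectional fit against DMSO.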

[7] = ATG_TA_CIS: Attagene CIS-FACTORIAL HepG2 Assay for human TA Basal Promoter (AID 2282964); settings: HepG2 Attagene CIS-factorial TA basal promoter reporter; actives raise or lower the signal
Summary of the method: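 HepG2 cells transiently transfected with multiple reporter units under cis promoter elements, reporting endogenous transcription factor activity; this endpoint tracks the TA basal promoter as background control. Reporter mRNA after 24 h dosing measured by RT-PCR/capillary electrophoresis; bidirectional fits versus DMSO.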

[8] = ATG_TCF_b_cat_CIS: Attagene CIS-FACTORIAL HepG2 Assay for human T-Cell-Factor with beta-catenin (TCF/b-cat) (AID 2282965); settings: HepG2 TCF/beta-catenin cis-reporter transcription, actives raise or lower the signal
Summary of the method: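 Measured: reporter mRNA in HepG2 transiently transfected with cis-promoter reporter units, 24 h after chemical addition. Fitting was bidirectional, DMSO as negative control.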

[9] = molecular target: Transcription factor Sp1 (Homo sapiens) (UniProt P08047); test: ATG_Sp1_CIS: Attagene CIS-FACTORIAL HepG2 Assay for human Specificity Protein 1 (Sp1) (AID 2282961); settings: HepG2 Sp1 cis-reporter transcription, actives raise or lower the signal
Summary of the method: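 HepG2 cells transiently transfected with multiplexed cis-regulated reporter constructs, chemical exposure 24 h. Reporter mRNA quantified by RT-PCR with capillary electrophoresis; bidirectional fit relative to DMSO.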

[10] = ATG_PPRE_CIS: Attagene CIS-FACTORIAL HepG2 Assay for human Peroxisome Proliferator-activated Response Element (PPRE) (AID 2282958); settings: HepG2 PPRE cis-element reporter, Attagene transcription factor profiling; actives raise or lower the signal
Summary of the method: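 HepG2 cells are transiently transfected with multiplexed cis-promoter reporter units to report endogenous PPAR activity. After 24 h dosing, reporter mRNA is read by RT-PCR and capillary electrophoresis. Fitting is bidirectional against DMSO.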

Measured: AC50

Signal transducer and activator of transcription 3 (Homo sapiens), sequence (P40763 whole entry, looked up): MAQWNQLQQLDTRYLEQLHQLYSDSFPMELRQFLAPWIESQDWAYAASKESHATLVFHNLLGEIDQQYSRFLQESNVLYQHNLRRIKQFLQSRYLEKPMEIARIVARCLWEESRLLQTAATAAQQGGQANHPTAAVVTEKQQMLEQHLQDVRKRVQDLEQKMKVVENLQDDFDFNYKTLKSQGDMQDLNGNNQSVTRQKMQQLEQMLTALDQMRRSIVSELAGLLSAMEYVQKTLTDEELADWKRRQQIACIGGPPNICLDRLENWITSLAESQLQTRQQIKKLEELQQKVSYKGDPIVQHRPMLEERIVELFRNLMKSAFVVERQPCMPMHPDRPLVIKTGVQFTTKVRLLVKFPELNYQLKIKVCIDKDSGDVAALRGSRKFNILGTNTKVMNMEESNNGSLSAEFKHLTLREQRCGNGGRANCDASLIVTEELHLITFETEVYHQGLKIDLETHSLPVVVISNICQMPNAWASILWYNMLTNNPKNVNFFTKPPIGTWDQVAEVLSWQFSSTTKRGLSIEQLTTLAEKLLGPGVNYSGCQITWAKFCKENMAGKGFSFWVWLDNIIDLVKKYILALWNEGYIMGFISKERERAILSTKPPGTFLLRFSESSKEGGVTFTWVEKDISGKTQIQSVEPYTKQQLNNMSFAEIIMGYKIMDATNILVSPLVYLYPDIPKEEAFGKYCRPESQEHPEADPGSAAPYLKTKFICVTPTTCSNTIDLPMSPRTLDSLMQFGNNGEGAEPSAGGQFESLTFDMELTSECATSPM
Transcription factor Sp1 (Homo sapiens), sequence (P08047 whole entry, looked up): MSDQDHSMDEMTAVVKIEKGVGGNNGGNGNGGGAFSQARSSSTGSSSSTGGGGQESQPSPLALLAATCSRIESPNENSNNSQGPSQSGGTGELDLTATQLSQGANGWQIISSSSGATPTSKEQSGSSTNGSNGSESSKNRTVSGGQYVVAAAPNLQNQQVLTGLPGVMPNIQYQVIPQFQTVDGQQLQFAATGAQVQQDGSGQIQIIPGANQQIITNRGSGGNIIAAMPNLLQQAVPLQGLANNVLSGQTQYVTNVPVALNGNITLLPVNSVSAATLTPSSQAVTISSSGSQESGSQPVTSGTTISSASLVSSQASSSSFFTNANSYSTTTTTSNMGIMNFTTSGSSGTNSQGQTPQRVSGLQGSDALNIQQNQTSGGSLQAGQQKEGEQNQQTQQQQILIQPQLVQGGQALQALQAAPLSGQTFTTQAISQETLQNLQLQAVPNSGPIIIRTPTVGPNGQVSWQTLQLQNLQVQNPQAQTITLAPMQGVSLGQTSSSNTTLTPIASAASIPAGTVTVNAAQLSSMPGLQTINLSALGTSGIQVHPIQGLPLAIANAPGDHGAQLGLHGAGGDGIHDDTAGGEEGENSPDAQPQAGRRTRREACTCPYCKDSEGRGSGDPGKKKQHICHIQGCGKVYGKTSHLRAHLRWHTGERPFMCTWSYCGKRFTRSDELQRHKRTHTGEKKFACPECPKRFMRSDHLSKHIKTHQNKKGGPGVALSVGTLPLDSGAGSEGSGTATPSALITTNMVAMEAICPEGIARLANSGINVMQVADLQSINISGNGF
Paired box protein Pax-6 (Homo sapiens), sequence (P26367 whole entry, looked up): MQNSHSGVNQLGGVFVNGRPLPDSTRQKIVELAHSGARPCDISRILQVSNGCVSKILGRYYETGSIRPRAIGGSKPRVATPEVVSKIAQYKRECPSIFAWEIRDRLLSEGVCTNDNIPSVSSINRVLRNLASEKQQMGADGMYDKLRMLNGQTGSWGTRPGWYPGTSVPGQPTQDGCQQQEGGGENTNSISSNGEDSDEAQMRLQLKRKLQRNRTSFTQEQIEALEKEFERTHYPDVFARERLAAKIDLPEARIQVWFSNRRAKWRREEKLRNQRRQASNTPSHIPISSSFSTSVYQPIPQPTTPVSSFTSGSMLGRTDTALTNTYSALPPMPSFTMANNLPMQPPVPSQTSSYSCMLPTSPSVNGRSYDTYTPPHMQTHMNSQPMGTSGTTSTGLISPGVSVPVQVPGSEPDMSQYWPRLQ

CN(C)c1ccncc1
active: [2] 71.6 µM
not listed: [9] | [10]
inactive: all other assays above

CC(=O)OCCCc1ccccc1
active: [2] 27.4 µM
not listed: [10]
inactive: all other assays above

CC1(C)O[C@@H]2[C@@H](CO[C@@]3(COS(N)(=O)=O)OC(C)(C)O[C@@H]23)O1
active: [2] 57.9 µM
not listed: [9] | [10]
inactive: all other assays above

COc1ccccc1N=Nc1c(S(=O)(=O)O)cc2cc(S(=O)(=O)O)cc(NC(C)=O)c2c1O
active: [2] 25.7 µM
not listed: [7] | [10]
inactive: all other assays above

COc1ccc(COC(C)=O)cc1
not listed: [10]
inactive: all other assays above

CC(=O)O[C@@H]1C[C@@H]2CC[C@@]1(C)C2(C)C
not listed: [10]
inactive: all other assays above

OCC(O)c1ccccc1 (stereo unspecified)
not listed: [10]
inactive: all other assays above

O=C(Nc1ccc2c(c1)Cc1ccccc1-2)C(F)(F)F
inactive: [1] | [4] | [5] | [6]
active: [2] 27.7 µM | [3] 17.5 µM

O=P(O)(O)O
not listed: [10]
inactive: all other assays above

N#Cc1cscn1
active: [2] 71.7 µM
not listed: [10]
inactive: all other assays above

CCCCC(CC)COC(=O)c1ccc(O)cc1 (stereo unspecified)
active: [2] 11.1 µM
not listed: [10]
inactive: all other assays above

CSc1c(Cl)c(Cl)c(Cl)c(Cl)c1Cl
inactive: [3] | [6]
active: [1] 100 µM | [2] 2.94 µM | [5] 135 µM | [8] 50.3 µM

COCCOCCOCCO
active: [2] 33.4 µM
not listed: [4] | [10]
inactive: all other assays above

C=C(C)C(=O)OCCOCCOCCOCCOC(=O)C(=C)C
active: [2] 35.3 µM
not listed: [10]
inactive: all other assays above

CCN(CCN)c1cccc(C)c1
active: [2] 36.2 µM
not listed: [10]
inactive: all other assays above

C=C(C)[C@H]1CC=C(C)C(=O)C1
active: [2] 27.9 µM
not listed: [10]
inactive: all other assays above

O=CCc1ccccc1
active: [2] 9.42 µM
not listed: [10]
inactive: all other assays above

CCCCCCCCCCCC(=O)OCC(O)CO (stereo unspecified)
active: [2] 169 µM | [5] 100 µM
not listed: [4] | [10]
inactive: all other assays above

C=C(C)C1CC=C(C)C(=O)C1 (stereo unspecified)
active: [2] 33.4 µM
not listed: [10]
inactive: all other assays above

C=C(C#N)C(=O)OCC
active: [8] 100 µM
not listed: [2] | [9]
inactive: all other assays above

C[C@H]1O[C@@H](O[C@H]2[C@@H](O)C[C@H](O[C@H]3[C@@H](O)C[C@H](O[C@H]4CC[C@@]5(C)[C@H](CC[C@@H]6[C@@H]5C[C@@H](O)[C@]5(C)[C@@H](C7=CC(=O)OC7)CC[C@]65O)C4)O[C@@H]3C)O[C@@H]2C)C[C@H](O)[C@@H]1O
inactive: [10] | [4] | [7]
active: [1] 0.0811 µM | [9] 42 nM | [5] 0.0822 µM | [6] 3.54 µM | [8] 1.03 µM

CC(C)C(OC(=O)c1ccccc1)C(C)(C)COC(=O)c1ccccc1 (stereo unspecified)
inactive: [1] | [10] | [9] | [5] | [6] | [7]

CC(=O)c1c(C)c([N+](=O)[O-])c(C(C)(C)C)c([N+](=O)[O-])c1C
not listed: [2]
inactive: all other assays above

COCCOC(=O)c1ccccc1C(=O)OCCOC
not listed: [2]
inactive: all other assays above

c1ccc2[nH]cnc2c1
not listed: [2] | [4]
inactive: all other assays above

C/C=C(\C)C(=O)OCCc1ccccc1
active: [2] 27.7 µM
not listed: [1] | [8]
inactive: all other assays above

O=C(Nc1ccc([N+](=O)[O-])cc1)Nc1ccc([N+](=O)[O-])cc1 (tested in a mixture with another compound)
not listed: [2]
inactive: all other assays above

Cc1cc(CCC(=O)OCCOCCOCCOC(=O)CCc2cc(C)c(O)c(C(C)(C)C)c2)cc(C(C)(C)C)c1O
not listed: [2] | [10]
inactive: all other assays above

CCC(=O)OCCOc1ccccc1
not listed: [2] | [9] | [10]
inactive: all other assays above

Oc1c(Cl)cc(Cl)c(Cl)c1Cc1c(O)c(Cl)cc(Cl)c1Cl
active: [1] 11.1 µM | [3] 2.2 µM | [8] 11.1 µM
not listed: [2] | [10]
inactive: all other assays above

C[C@H]1C[C@@H](O)CC(C)(C)C1
not listed: [2] | [4]
inactive: all other assays above

CN(c1nccc(=O)[nH]1)C1CCN(c2nc3ccccc3n2Cc2ccc(F)cc2)CC1
not listed: [2] | [10]
inactive: all other assays above

NCCNc1cccc2ccccc12
active: [1] 100 µM | [10] 99.2 µM | [5] 35.6 µM | [8] 49.8 µM
inactive: [4] | [9] | [6] | [7]

C=CC(C)(O)CCC=C(C)C (stereo unspecified)
active: [2] 46.9 µM
not listed: [3] | [4] | [10]
inactive: all other assays above

CCN(CC)C(=O)N(CC)CC
not listed: [2] | [9]
inactive: all other assays above

C=CC(=O)OCCCC
not listed: [2] | [8] | [10]
inactive: all other assays above

CCOC(=O)CC(C)O (stereo unspecified)
not listed: [2] | [8]
inactive: all other assays above

Nc1ccc2cc(S(=O)(=O)O)cc(O)c2c1N=Nc1ccccc1C(F)(F)F
not listed: [2] | [3]
inactive: all other assays above

O=C(O)c1cc(C(=O)O)cc([N+](=O)[O-])c1
not listed: [2] | [10]
inactive: all other assays above

O=CN1CCOCC1
not listed: [2]
inactive: all other assays above

CC(=O)C(C)O (stereo unspecified)
not listed: [2]
inactive: all other assays above

CN1CCOCC1
not listed: [2]
inactive: all other assays above

CC/C=C\CCOC(=O)CC
inactive: [1] | [4] | [9] | [5] | [6] | [7]

CCC1(c2ccccc2)C(=O)NCNC1=O
not listed: [2] | [10]
inactive: all other assays above

COc1ccc(CCO)cc1
active: [6] 179 µM
not listed: [2] | [8]
inactive: all other assays above

Cc1c(OCC(F)(F)F)ccnc1CS(=O)c1nc2ccccc2[nH]1 (stereo unspecified)
active: [1] 43.5 µM | [3] 19.8 µM | [7] 37.3 µM | [8] 57.7 µM
not listed: [2]
inactive: all other assays above

O=C(O)c1cccnc1C(=O)O
not listed: [2] | [4] | [10]
inactive: all other assays above

Cc1ccc(OC(=O)c2ccccc2O)cc1
not listed: [2]
inactive: all other assays above

C=C(C)C(=O)OCCOC1CC2CC1C1C=CCC21 (stereo unspecified)
not listed: [2]
inactive: all other assays above

C=C1C[C@]23C[C@@]1(O)CC[C@H]2[C@@]12C=C[C@H](O)[C@@](C)(C(=O)O1)[C@H]2[C@@H]3C(=O)O
not listed: [2] | [4]
inactive: all other assays above

CC(=O)CC(=O)Nc1ccccc1
not listed: [2] | [3]
inactive: all other assays above

C[Si](C)(C)O[Si](C)(C)C
not listed: [2] | [8]
inactive: all other assays above

CCCCOC(=O)CCCCCCCC(=O)OCCCC
active: [8] 128 µM
not listed: [2]
inactive: all other assays above

COc1ccc(CCC(C)=O)cc1
not listed: [2] | [8] | [9]
inactive: all other assays above
